Records with an inconclusive call do not appear. A structure can be active in one record and inactive in another. The source made the active and inactive calls. Unless noted, the call rests on the fitted dose curve; in most records, active means well fitted curve in the direction sought with a large enough effect in the repeat runs; inconclusive means weak or mixed curves; inactive means no such curve, though single readings can be large; an effect the other way counts as inactive or inconclusive.
Experiments:
[1] = target: Thyrotropin receptor (Homo sapiens) (UniProt P16473); assay: qHTS assay to identify small molecule antagonists of the thyroid stimulating hormone receptor (TSHR) signaling pathway (AID 1259385; calls by dose curve; further: nearly all actives have a fitted effect of over 20% in size)
Summary of the method: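 TSHR-HEK293 cells (800/well) plated 18 h, then compounds with Ro20-1724 and TSH at 1.5 ng/mL final, 30 min at room temperature. cAMP quantified by HTRF (cAMP-d2/anti-cAMP-cryptate, 1 h); 15 concentrations in triplicate.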

[2] = qHTS assay to identify small molecule agonists of the estrogen receptor alpha (ER-alpha) signaling pathway in the presence of an antagonist - cell viability counter screen (AID 1259386);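 further: series mostly up to about 92 µM; cells exposed to compounds for 22 h at 37 °C before the viability read; nearly all actives have a fitted effect of over 30% in size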
Summary of the method: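 ICI-182,780 at 10.0nM final accompanies the compound titration (15 concentrations, 22hr, 37C) on VM7Luc4E2 cells. The CellTiter-Fluor fluorescence readout runs in the same wells as the luciferase assay.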

[3] = target: Progesterone receptor (Homo sapiens) (UniProt P06401); assay: qHTS assay to identify small molecule agonists of the progesterone receptor (PR) signaling pathway (AID 1346784; calls by dose curve; further: nearly all actives have a fitted effect of over 30% in size)
Summary of the method: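 PR-UAS-bla HEK 293T cells carrying a UAS-driven beta-lactamase reporter were seeded in medium with 2% charcoal-stripped FBS, preincubated 6 hr at 37C, then exposed to compounds in DMSO for 16 hr; agonism was read by LiveBLAzer B/G FRET fluorescence.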

[4] = target: Progesterone receptor (Homo sapiens) (UniProt P06401); assay: qHTS assay to identify small molecule antagonists of the progesterone receptor (PR) signaling pathway (AID 1346795; active means well fitted inhibition curve with a large enough effect in the signal ratio in the repeat runs, not every such curve was filed as active; the % refers to the signal ratio)
Summary of the method: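 PR-UAS-bla HEK293T cells carrying a UAS-driven beta-lactamase reporter were plated in medium with 2% charcoal-stripped FBS and rested 6 hr at 37C. Compounds were added with 1 nM R5020 (final) for 16 hr, then FRET substrate loaded 2 hr at room temperature.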

[5] = qHTS assay to identify small molecule antagonists of the progesterone receptor (PR) signaling pathway - cell viability counter screen (AID 1346798); further: series mostly up to about 92 µM; nearly all actives have a fitted effect of over 50% in size
Summary of the method: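 PR-UAS-bla HEK293T cells in medium with 2% charcoal-stripped FBS were treated with compounds plus R5020 for 16 hr at 37C. Cell viability was then read by CellTiter-Glo luminescence after 30 min at room temperature in the same wells.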

[6] = qHTS assay to identify small molecule agonists of the progesterone receptor (PR) signaling pathway - cell viability counter screen (AID 1346799; calls by dose curve; further: nearly all actives have a fitted effect of over 45% in size; further: potency means the concentration at half of the fitted maximal effect)
Summary of the method: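 PR-UAS-bla HEK293T cells, 3,000 per well in medium with 2% charcoal-stripped FBS, were preincubated 6 hr at 37C, then exposed to compounds for 16 hr; viability was read as CellTiter-Glo luminescence after 30 min at room temperature.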

[7] = qHTS assay to identify small molecule antagonists of the TGF-beta/Smad signaling pathway - cell viability counter screen (AID 1346824); further: nearly all actives have a fitted effect of over 50% in size
Summary of the method: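 SBE-bla HEK 293T cells, incubated overnight, then compound plus 0.25 ng/mL TGF-beta1 (stock added) for 5 hr at 37 C. Viability was read in the same wells by CellTiter-Glo luminescence after 30 min at room temperature.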

[8] = qHTS assay to identify small molecule agonists of the TGF-beta/Smad signaling pathway - cell viability counter screen (AID 1346829); further: top concentration of the series differs between compounds; nearly all actives have a fitted effect of over 45% in size
Summary of the method: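 Same-well cytotoxicity: CellTiter-Glo added after the 2 hr room-temperature beta-lactamase substrate step, luminescence measured 30 min later; cells had 5 hr of compound at 37 C.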

[9] = qHTS assay to identify small molecule agonists of the TGF-beta/Smad signaling pathway (AID 1346859; active means well fitted activation curve with a large enough effect in the signal ratio in the repeat runs, not every such curve was filed as active; the % refers to the signal ratio; further: series mostly up to about 77 µM)
Summary of the method: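 HEK 293T cells stably carrying a beta-lactamase reporter driven by the Smad binding element were seeded overnight, exposed to DMSO-dissolved compounds for 5 hr at 37 C, 5% CO2, then loaded with FRET substrate for 2 hr at room temperature.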

[10] = target: Thyrotropin-releasing hormone receptor (Homo sapiens) (UniProt P34981); assay: qHTS assay to identify small molecule antagonists of the thyrotropin-releasing hormone receptor (TRHR) signaling pathway (AID 1346877; active means well fitted inhibition curve with a large enough effect in the repeat runs, not every such curve was filed as active; further: series mostly up to about 51 µM)
Summary of the method: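 Screening used HEK293 cells engineered with TRHR, with a brief 5 min room-temperature compound exposure preceding addition of TRH to 1 nM. The read-out was kinetic calcium-dye fluorescence, concentration-response from 15 doses in triplicate.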
On the % scale 0 is the no-effect control and ±100 the full control effect.

Sequence of Thyrotropin receptor (Homo sapiens) (P16473 whole entry, looked up): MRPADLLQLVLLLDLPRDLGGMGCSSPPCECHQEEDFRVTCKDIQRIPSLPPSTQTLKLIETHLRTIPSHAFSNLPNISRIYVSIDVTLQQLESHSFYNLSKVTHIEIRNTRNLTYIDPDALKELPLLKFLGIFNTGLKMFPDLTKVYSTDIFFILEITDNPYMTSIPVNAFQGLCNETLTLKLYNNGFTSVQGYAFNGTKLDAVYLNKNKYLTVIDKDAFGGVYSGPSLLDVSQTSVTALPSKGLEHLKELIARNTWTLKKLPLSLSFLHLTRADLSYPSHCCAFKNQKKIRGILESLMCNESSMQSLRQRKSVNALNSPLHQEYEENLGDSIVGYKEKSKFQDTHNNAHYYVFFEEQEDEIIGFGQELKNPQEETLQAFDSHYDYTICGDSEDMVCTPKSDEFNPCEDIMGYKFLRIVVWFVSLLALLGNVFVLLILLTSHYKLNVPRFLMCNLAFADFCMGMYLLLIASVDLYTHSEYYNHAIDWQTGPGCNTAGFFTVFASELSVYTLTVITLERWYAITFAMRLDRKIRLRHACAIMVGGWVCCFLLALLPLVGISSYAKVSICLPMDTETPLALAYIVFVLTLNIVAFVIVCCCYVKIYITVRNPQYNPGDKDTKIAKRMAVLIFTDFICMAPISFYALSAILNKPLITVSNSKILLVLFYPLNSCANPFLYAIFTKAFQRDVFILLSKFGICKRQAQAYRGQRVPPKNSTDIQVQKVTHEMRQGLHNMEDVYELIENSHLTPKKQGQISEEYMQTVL
Sequence of Thyrotropin-releasing hormone receptor (Homo sapiens) (P34981 whole entry, looked up): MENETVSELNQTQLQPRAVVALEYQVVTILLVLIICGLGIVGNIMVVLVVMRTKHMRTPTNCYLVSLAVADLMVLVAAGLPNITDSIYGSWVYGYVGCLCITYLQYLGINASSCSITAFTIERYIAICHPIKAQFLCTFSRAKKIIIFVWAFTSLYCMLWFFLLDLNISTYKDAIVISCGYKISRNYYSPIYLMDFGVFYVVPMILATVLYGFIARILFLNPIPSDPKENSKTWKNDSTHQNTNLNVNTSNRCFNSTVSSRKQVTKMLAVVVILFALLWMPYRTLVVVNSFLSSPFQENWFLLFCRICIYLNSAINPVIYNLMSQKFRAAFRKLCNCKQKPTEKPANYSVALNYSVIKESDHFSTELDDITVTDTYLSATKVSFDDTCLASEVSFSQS
Sequence of Progesterone receptor (Homo sapiens) (P06401 whole entry, looked up): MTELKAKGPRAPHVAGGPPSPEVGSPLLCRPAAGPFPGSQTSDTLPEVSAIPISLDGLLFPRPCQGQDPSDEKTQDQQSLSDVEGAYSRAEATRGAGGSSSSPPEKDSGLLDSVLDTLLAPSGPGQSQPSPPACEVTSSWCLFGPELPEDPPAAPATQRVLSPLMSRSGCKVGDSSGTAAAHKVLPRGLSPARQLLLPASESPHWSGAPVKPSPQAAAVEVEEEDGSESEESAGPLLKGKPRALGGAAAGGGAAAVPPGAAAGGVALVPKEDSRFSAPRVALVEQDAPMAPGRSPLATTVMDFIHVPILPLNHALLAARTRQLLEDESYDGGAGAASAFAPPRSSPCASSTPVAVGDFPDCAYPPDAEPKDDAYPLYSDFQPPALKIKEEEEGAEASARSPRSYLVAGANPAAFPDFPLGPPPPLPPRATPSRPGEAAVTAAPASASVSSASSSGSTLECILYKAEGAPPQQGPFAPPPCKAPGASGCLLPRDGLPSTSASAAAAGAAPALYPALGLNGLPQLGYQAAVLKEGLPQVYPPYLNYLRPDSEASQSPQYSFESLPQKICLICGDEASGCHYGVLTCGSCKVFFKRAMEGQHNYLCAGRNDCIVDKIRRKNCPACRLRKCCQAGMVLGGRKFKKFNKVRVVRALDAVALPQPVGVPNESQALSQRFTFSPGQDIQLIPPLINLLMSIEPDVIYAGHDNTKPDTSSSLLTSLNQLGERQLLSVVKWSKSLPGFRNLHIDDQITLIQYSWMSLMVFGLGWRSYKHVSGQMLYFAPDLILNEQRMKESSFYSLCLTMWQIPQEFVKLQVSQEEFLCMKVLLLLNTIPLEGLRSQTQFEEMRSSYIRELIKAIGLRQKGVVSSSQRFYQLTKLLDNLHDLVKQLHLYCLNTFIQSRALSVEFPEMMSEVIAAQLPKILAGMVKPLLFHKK

CN1C(=O)COc2c(C(=O)NC3CN4CCC3CC4)cc(Cl)cc21 (stereo not given)
inactive: outcome [1] | Potency [2] | Potency [3] | Potency [4] | Potency [5] | Potency [6] | outcome [7] | Potency [8] | outcome [9] | Potency [10]

ClC1=C(Cl)C2(Cl)C(CBr)CC1(Cl)C2(Cl)Cl (stereo not given)
inactive: outcome [1] | Potency [2] | Potency [3] | Potency [4] | Potency [5] | outcome [7] | Potency [8] | outcome [9] | Potency [10]
68.6 µM (active) and inactive: Potency [6]

C=C(C)[C@H]1CN[C@H](C(=O)O)[C@H]1CC(=O)O
inactive: outcome [1] | Potency [2] | Potency [3] | Potency [4] | Potency [5] | Potency [6] | outcome [7] | Potency [8] | outcome [9] | Potency [10]

CCC1(c2ccccc2)C(=O)N(COC)C(=O)N(COC)C1=O
inactive: outcome [1] | Potency [2] | Potency [3] | Potency [4] | Potency [5] | Potency [6] | outcome [7] | Potency [8] | outcome [9] | Potency [10]

CCC1(CC)C(=O)C=CNC1=O
inactive: outcome [1] | Potency [2] | Potency [3] | Potency [4] | Potency [5] | Potency [6] | outcome [7] | Potency [8] | outcome [9] | Potency [10]

CCOP(=S)(OCC)SCCl
inactive: outcome [1] | Potency [2] | Potency [3] | Potency [4] | Potency [5] | Potency [6] | outcome [7] | Potency [8] | outcome [9] | Potency [10]

CC1NCCOC1c1ccccc1 (stereo not given)
inactive: outcome [1] | Potency [2] | Potency [3] | Potency [4] | Potency [5] | Potency [6] | outcome [7] | Potency [8] | outcome [9] | Potency [10]

CC(C)(O)C(Cl)(Cl)Cl
inactive: outcome [1] | Potency [2] | Potency [3] | Potency [4] | Potency [5] | Potency [6] | outcome [7] | Potency [8] | outcome [9]

O=P(O)(O)c1ccccc1
inactive: outcome [1] | Potency [2] | Potency [3] | Potency [4] | Potency [5] | Potency [6] | outcome [7] | Potency [8] | outcome [9] | Potency [10]

CCCCCCCCBr
inactive: outcome [1] | Potency [2] | Potency [3] | Potency [4] | Potency [5] | Potency [6] | outcome [7] | Potency [8] | outcome [9] | Potency [10]

C=C(Cl)CCl
inactive: outcome [1] | Potency [2] | Potency [3] | Potency [4] | Potency [5] | Potency [6] | outcome [7] | Potency [8] | outcome [9] | Potency [10]

O=C(Cl)c1ccccc1
inactive: outcome [1] | Potency [2] | Potency [3] | Potency [4] | Potency [5] | Potency [6] | outcome [7] | Potency [8] | outcome [9] | Potency [10]

Cc1ccc2c(c1)C1CN(C)CCC1N2 (stereo not given)
inactive: activity change, negative = inhibition [1] 8.62% [at 19 µM] | activity change, negative = cytotoxicity [2] -4.97% [at 19 µM] | activation [3] -0.799% [at 19 µM] | activity change, negative = inhibition [4] 5.78% [at 18.9 µM] | activity change, negative = cytotoxicity [5] -15.8% [at 18.9 µM] | activity change, negative = cytotoxicity [6] -23.2% [at 19 µM] | viability change, negative = cytotoxic [7] 0.721% [at 15.8 µM] | activity change, negative = cytotoxicity [8] -8.68% [at 15.8 µM] | activation [9] 3.74% [at 15.8 µM]

O=C(O)c1c(Cl)ccc2cc(Cl)cnc12
inactive: outcome [1] | Potency [2] | Potency [3] | Potency [4] | Potency [5] | Potency [6] | outcome [7] | Potency [8] | outcome [9] | Potency [10]

CCC1(c2ccccc2)CCC(=O)NC1=O (stereo not given)
inactive: outcome [1] | Potency [2] | Potency [3] | Potency [4] | Potency [5] | Potency [6] | outcome [7] | Potency [8] | outcome [9] | Potency [10]

O=C(Cl)C(Cl)(Cl)Cl
inactive: outcome [1] | Potency [2] | Potency [3] | Potency [4] | Potency [5] | Potency [6] | outcome [7] | Potency [8] | outcome [9] | Potency [10]

Cc1ccc(Cl)c(O)c1
inactive: outcome [1] | Potency [2] | Potency [3] | Potency [4] | Potency [5] | Potency [6] | outcome [7] | Potency [8] | outcome [9] | Potency [10]

CC(=O)OCC1=C(C(=O)O)N2C(=O)[C@@H](N)[C@H]2SC1
inactive: activity change, negative = inhibition [1] 1.01% [at 19 µM] | activity change, negative = cytotoxicity [2] -2.84% [at 19 µM] | activation [3] 0.683% [at 19 µM] | activity change, negative = inhibition [4] 0.73% [at 18.9 µM] | activity change, negative = cytotoxicity [5] 2.66% [at 18.9 µM] | activity change, negative = cytotoxicity [6] 3.69% [at 19 µM] | viability change, negative = cytotoxic [7] -0.755% [at 15.8 µM] | activity change, negative = cytotoxicity [8] -0.572% [at 15.8 µM] | activation [9] -1.32% [at 15.8 µM]

CCCCCCCC(=O)Cl
inactive: outcome [1] | Potency [2] | Potency [3] | Potency [4] | Potency [5] | Potency [6] | outcome [7] | Potency [8] | outcome [9] | Potency [10]

C/C=C/CC#N
inactive: outcome [1] | Potency [2] | Potency [3] | Potency [4] | Potency [5] | Potency [6] | outcome [7] | Potency [8] | outcome [9] | Potency [10]

CN=CNc1ccc(C)cc1C
inactive: outcome [1] | Potency [2] | Potency [3] | Potency [4] | Potency [5] | Potency [6] | outcome [7] | Potency [8] | outcome [9]

CCC1(c2cccc(O)c2)CCCCN(C)C1 (stereo not given)
inactive: outcome [1] | Potency [2] | Potency [3] | Potency [4] | Potency [5] | Potency [6] | outcome [7] | Potency [8] | outcome [9] | Potency [10]

CCN1CCCC1CNC(=O)C(O)(c1ccccc1)c1ccccc1 (stereo not given)
inactive: outcome [1] | Potency [2] | Potency [3] | Potency [4] | Potency [5] | Potency [6] | outcome [7] | Potency [8] | outcome [9]

S=C=S
inactive: outcome [1] | Potency [2] | Potency [3] | Potency [4] | Potency [5] | Potency [6] | outcome [7] | Potency [8] | outcome [9] | Potency [10]
